From the supplement of paper PMC6555819

Legend:
Test in all cases: PBM binding z-score (relative to random genomic background probes); higher = stronger binding; sequences stand for … in GC…GCGATTGACAGCGTAGAATGAAGG
[1] = system: FXR:RXRa (NR concentration 270 nM, RXRa partner concentration 90 nM)
How it was run: (§1)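 Antibodies against each partner of ligand-free nuclear receptor dimers (one per run) detected binding on custom Agilent 4×180K protein-binding microarrays after 1 h incubation. The double-stranded probes had 34-nt variable regions carrying direct-repeat seeds, single-nucleotide variants, half-site ablations and random human genomic background sequences. Binding z-scores, from regression-normalized fluorescence, use the random background probes as reference.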

[2] = system: LXRa:RXRa (NR concentration 270 nM, RXRa partner concentration 90 nM)
How it was run: as §1

[3] = system: LXRa homodimer (NR concentration 270 nM)
How it was run: as §1

[4] = system: LXRb:RXRa (NR concentration 270 nM, RXRa partner concentration 90 nM)
How it was run: as §1

[5] = system: LXRb homodimer (NR concentration 270 nM)
How it was run: as §1

[6] = system: PPARa:RXRa (NR concentration 270 nM, RXRa partner concentration 90 nM)
How it was run: as §1

[7] = system: PPARg:RXRa (NR concentration 180 nM, RXRa partner concentration 90 nM)
How it was run: as §1

[8] = system: PPARg:RXRa 270nM:90nM, anti-RXR (NR concentration 270 nM, RXRa partner concentration 90 nM)
How it was run: as §1

[9] = system: PPARg:RXRa 30nM:10nM, anti-RXR (NR concentration 30 nM, RXRa partner concentration 10 nM)
How it was run: as §1

[10] = system: PPARg:RXRa 90nM:30nM, anti-RXR (NR concentration 90 nM, RXRa partner concentration 30 nM)
How it was run: as §1

[11] = system: PPARg:RXRa DBDmut IVT, anti-RXR (DBD mutation: RXRa K156A/R161A, NR concentration 270 nM, RXRa partner concentration 90 nM)
How it was run: as §1

[12] = system: PPARg:RXRa IVT, anti-PPARg (NR concentration 270 nM, RXRa partner concentration 90 nM)
How it was run: as §1

[13] = system: PPARg DBDmut:RXRa IVT, anti-PPARg (DBD mutation: PPARg1 K132A/R137A, NR concentration 270 nM, RXRa partner concentration 90 nM)
How it was run: as §1

[14] = system: PPARg DBDmut IVT, anti-PPARg (DBD mutation: PPARg1 K132A/R137A, NR concentration 270 nM)
How it was run: as §1

[15] = system: PPARg homodimer (NR concentration 180 nM)
How it was run: as §1

[16] = system: PXR:RXRa (NR concentration 270 nM, RXRa partner concentration 90 nM)
How it was run: as §1

[17] = system: PXR homodimer (NR concentration 270 nM)
How it was run: as §1

[18] = system: RARa:RXR (NR concentration 270 nM, RXRa partner concentration 90 nM)
How it was run: as §1

[19] = system: RARa homodimer (NR concentration 270 nM)
How it was run: as §1

[20] = system: RARb:RXRa (NR concentration 270 nM, RXRa partner concentration 90 nM)
How it was run: as §1

| Sequence | PBM binding z-score [1] | PBM binding z-score [2] | PBM binding z-score [3] | PBM binding z-score [4] | PBM binding z-score [5] | PBM binding z-score [6] | PBM binding z-score [7] | PBM binding z-score [8] | PBM binding z-score [9] | PBM binding z-score [10] | PBM binding z-score [11] | PBM binding z-score [12] | PBM binding z-score [13] | PBM binding z-score [14] | PBM binding z-score [15] | PBM binding z-score [16] | PBM binding z-score [17] | PBM binding z-score [18] | PBM binding z-score [19] | PBM binding z-score [20] |
| --- | --- | --- | --- | --- | --- | --- | --- | --- | --- | --- | --- | --- | --- | --- | --- | --- | --- | --- | --- | --- |
| CCAGACAGGTGAGAAGGTAACTGAGCCTCGATTA | -0.0558 | -0.104 | -0.12 | -0.102 | -0.691 | 0.592 | 0.397 | 0.61 | -0.11 | 0.193 | 0.955 | 0.477 | -0.278 | -0.535 | 0.591 | -0.214 | 0.124 | 0.14 | 0.118 | 0.396 |
| AGTCAAAGTTCATGACGAGGTAACGTAAAGCACG | 6.67 | 6.13 | 2.96 | 3.45 | 0.691 | 5.01 | 6.45 | 6.59 | 3.58 | 5.63 | 0.137 | 3.44 | 1.06 | 1.37 | 3.26 | 4.93 | 1.98 | 4.61 | 0.824 | 4.84 |
| ACTAGGAGGCCAAGGGTCACTCAAGATTAGTCCG | 2.82 | 3.11 | 0.119 | 2.83 | 0.0149 | 4.59 | 8.49 | 7.94 | 7.43 | 8.35 | 1.26 | 3.95 | -0.025 | -0.509 | 3.03 | 3.57 | 0.414 | 4.7 | 1.03 | 3.64 |
| ACTAGTTGGTGAGCTGAGGTCACACACAATTCGG | 2.78 | 2.49 | 1.5 | 2.85 | 0.277 | 3.35 | 1.49 | 2.09 | 0.341 | 1.3 | 0.913 | 1.97 | 0.121 | 0.0784 | 2.24 | 4.76 | 1.9 | 4.65 | 0.439 | 2.98 |
| TCAAATAGGTAAAGGTGAAAGTCGAACGATATGA | 0.93 | 1.78 | 0.0504 | 1.72 | 0.00812 | 3.48 | 3.34 | 4.34 | 5 | 4.99 | 3.65 | 3.47 | 1.88 | 0.968 | 2.04 | 1.17 | 0.187 | 1.93 | 0.988 | 2.28 |
| ACTTACGGGTCAACGAGGTTACAGCACGCGTATA | 7.13 | 5.03 | 0.828 | 4.72 | 0.537 | 6 | 5.8 | 5.86 | 2.49 | 4.5 | 3.63 | 4.61 | 3.52 | 1.44 | 2.75 | 5.25 | 2.74 | 5.23 | 1.58 | 4.44 |
| AATACATGGTCACTAGGCCAGAGTAGGTACGAAT | -0.31 | -0.00437 | -0.0579 | -0.301 | -0.193 | 0.587 | 1.65 | 1.15 | 0.153 | 0.688 | 1.04 | 2.74 | 0.798 | 1.09 | 0.338 | -0.198 | -0.158 | -0.153 | -0.0326 | 1.14 |
| ACTAGTTGGTCAGCTGAGGTCACACAGAATTCGG | 3.75 | 3.32 | 2.31 | 3.64 | 0.768 | 3.8 | 1.87 | 2.46 | 0.831 | 1.73 | 1.48 | 3.02 | 0.452 | 0.375 | 2.18 | 5.36 | 1.87 | 4.56 | 0.455 | 3.72 |
| GATACAGGGTCAGCCAGAGGCCAGAGTATGGAAA | 4.61 | 2.94 | -0.284 | 2.56 | -0.975 | 4.69 | 4.13 | 3.7 | 0.98 | 2.28 | 1.1 | 2.63 | 0.315 | -0.142 | 2.32 | 3.4 | -0.204 | 4.58 | 0.402 | 4.19 |
| TCTGCTAGGTCAATGATGGTCAGCTAATCTGCTA | 2.48 | 2.82 | -0.0629 | 1.38 | -0.0652 | 2.69 | 1.53 | 2.35 | 1.77 | 2.05 | 3.8 | 3.49 | 0.246 | -0.13 | 0.244 | 1.02 | -0.71 | 1.46 | -0.32 | 3.72 |
| TCATAGAGGTAAACAGGTGAAAGTCCGTAAGTTA | 0.648 | 0.794 | -0.178 | 0.62 | -0.997 | 2.14 | 1.65 | 2.55 | 2.8 | 2.68 | 2.54 | 2.16 | 0.176 | 0.0732 | 0.143 | 0.625 | -0.208 | 1.11 | 0.579 | 0.861 |
| CTTCGGAGGACAACAGGAGGTCAGAGCTGCCAGA | 1.34 | 2.65 | 2.21 | 1.45 | -0.45 | 2.23 | 0.516 | 0.602 | -0.765 | 0.051 | 0.0715 | 0.767 | -2.3 | -1.62 | 1.69 | 2.41 | 0.525 | 2.64 | 0.557 | 2.98 |
| TCTTGTAGGTCAAGCAGGTTAAGAAAGCCTGAGT | 5.29 | 4.34 | 1.19 | 3.44 | 0.725 | 5.22 | 7.42 | 6.59 | 4.79 | 6.42 | 7.24 | 8.12 | 1.76 | 1.83 | 1.66 | 3.63 | 0.673 | 3.68 | 0.596 | 4.34 |
| CTCGAAAGGTCGTGCTCAGGTAAGTATACCAAAC | 5.43 | 4.11 | 0.35 | 3.55 | 0.134 | 5.08 | 2.41 | 4.23 | 1.01 | 2.94 | 0.999 | 1.78 | 0.44 | -0.41 | 1.63 | 3.24 | 0.482 | 3.73 | 0.0606 | 3.99 |
